Assay outcomes from PubChem BioAssay.
This is a sample that favours compounds with a hit; in the whole collection about 12% have one here.
Sfp PPTase inh: qHTS Assay for Inhibitors of Bacillus subtilis Sfp phosphopantetheinyl transferase (PPTase); Potency, µM, for inactives: largest response in the series, negative = inhibition, usual class: inhibitors; Biochemical Sfp PPTase activity, qHTS; 4'-phosphopantetheinyl transferase ffp (Bacillus subtilis), Q9F4F7; AID 1490, 2009; 3.5% of 310,000 active;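 further: the enzyme is Sfp with the accession as filed and its product quenches rhodamine fluorescence; 0% = enzyme reaction without inhibitor and -100% = no enzyme wells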
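Sfp 15 nM + cpd, 15 min RT; start w/ rhodamine-CoA 5 uM, BHQ-2-YbbR 12.5 uM (final); 50 mM Hepes pH 7.6, 10 mM MgCl2, 0.01% NP-40, 0.01% BSA; read 525/598 nm at 0 and 30 min.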
HP1b binding inh: HTS for Inhibitors of HP1-beta Chromodomain Interactions with Methylated Histone Tails; Chromobox protein homolog 1 (Homo sapiens), P83916; AlphaScreen HP1-beta / biotin-H3K9me3 peptide binding; Potency, µM (highest dose often 114 µM), for the others: top-dose activity change, negative = inhibition, most hits filed as inhibitors; 0.56% of 390,000 active; further: nearly all actives have a fitted effect of over 70% in size
Target sequence (P83916 whole entry, looked up): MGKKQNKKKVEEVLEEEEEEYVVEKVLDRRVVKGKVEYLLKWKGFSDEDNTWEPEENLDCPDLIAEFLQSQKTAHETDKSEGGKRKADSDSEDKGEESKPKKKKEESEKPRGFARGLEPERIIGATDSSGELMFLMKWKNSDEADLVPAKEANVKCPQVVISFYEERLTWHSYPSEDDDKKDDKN
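Compound inhibition of the preformed complex between 50 nM HP1-beta and 50 nM biotinylated H3K9me3 peptide was read by AlphaScreen. Buffer was PBS pH 7.4 with 0.01% Tween-20. Incubations ran 30 min at room temperature, with 10 ug/mL donor/acceptor beads.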
JMJD2A Tudor inh: qHTS Assay for Inhibitors of JMJD2A-Tudor Domain | Lysine-specific demethylase 4A (Homo sapiens), O75164 | AlphaScreen JMJD2A-Tudor / H3K4me3 peptide binding | Potency, µM (series often up to 114 µM), inactives show top-dose activity change, negative = inhibition, most hits filed as inhibitors | 4.4% of 390,000 active | AID 504339, 2011; further: on the % scale 0 is the no-effect control and ±100 the full control effect; nearly all actives have a fitted effect of over 50% in size
G9a inh: qHTS Assay for Inhibitors of Histone Lysine Methyltransferase G9a; G9a H3K9 monomethylation, AlphaScreen, 2 h; Potency, µM (top dose mostly 102 µM), for inactives: at the top dose activity, negative = inhibition, hits mostly inhibitors; 8.8% of 350,000 active; further: on the % scale 0 is the no-effect control and ±100 the full control effect; nearly all actives have a fitted effect of over 75% in size
Target sequence (Q96KQ7 913-1193 limits assumed): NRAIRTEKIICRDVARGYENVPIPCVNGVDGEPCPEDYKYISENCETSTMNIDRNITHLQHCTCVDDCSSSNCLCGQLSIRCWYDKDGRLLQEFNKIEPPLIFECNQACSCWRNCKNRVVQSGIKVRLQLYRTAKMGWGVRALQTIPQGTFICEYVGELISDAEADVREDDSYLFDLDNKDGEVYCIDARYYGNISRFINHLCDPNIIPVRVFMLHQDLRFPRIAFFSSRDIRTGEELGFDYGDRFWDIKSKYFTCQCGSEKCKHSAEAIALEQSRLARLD
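Using a bead-based AlphaScreen, monomethylated H3K9 product from 2 h room-temperature reactions (G9a 20 nM, peptide 500 nM, SAM 20 uM) was detected with 0.5 ug/mL rabbit anti-H3K9me1 antibody.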
BAZ2B block: qHTS Assay for Inhibitors of BAZ2B; Bromodomain adjacent to zinc finger domain protein 2B (Homo sapiens), Q9UIF8; AlphaScreen BAZ2B-H3K14Ac peptide displacement; Potency, µM (doses to about 114 µM), for the others: at the highest dose activity change, negative = inhibition, actives largely listed as inhibitors; 4.4% of 360,000 active; AID 504333, 2011; further: on the % scale 0 is the no-effect control and ±100 the full control effect; nearly all actives have a fitted effect of over 60% in size
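Complex of BAZ2B and biotin-H3K14Ac (50 nM apiece) forms over 30 min at RT, then faces library compounds up to 110 uM for another 30 min; AlphaScreen beads added, 20 min dark incubation, luminescence read.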
An asterisk follows results filed as active; ? = inconclusive; . = no result shown; [ ] = remark or other dose. The call rests on the fitted dose curve; in most records, active means well fitted curve in the direction sought with a large enough effect; inconclusive means small, poorly fitted or top-dose-only effect, or another doubt; inactive means no such curve, though single readings can be large; an effect the other way counts as inactive or inconclusive. Potency means the concentration at half of the fitted maximal effect.

SMILES	Sfp PPTase inh	HP1b binding inh	JMJD2A Tudor inh	G9a inh	BAZ2B block
O=C(O)CSc1ncnc2c1oc1ccccc12	14%	13%	-1%	8%	8%
COC(=O)c1sc(=S)n(-c2cccc(Cl)c2)c1N	32µM*	-31%	-36%	30%[0.501 µM]	-4%
C/C(CCN1CCCCc2nc(C)c(C)cc21)=N\O[C@@H](C)c1cc(-c2c(C)cc(C)cc2C)no1	0%	.	.	.	.
COc1ccc(Cc2nc(-c3cccs3)no2)cc1OC	-1%	36%	-2%	50µM*	0%
CN(Cc1ccc(F)cc1)C(=O)c1cc(S(=O)(=O)N2CCCCC2)ccc1N1CCOCC1	.	20%	1%	-27%	-1%
O=C(CSc1nnc(NC(=O)C2CC(=O)N(c3ccc(F)cc3)C2)s1)NCC1CCCO1 (centres undefined)	-2%	26%	-16%	45µM*	-6%
OCc1ccnc2c(O)cccc12	3%	-4%	13µM*	-7%[2.33 µM]	1.4µM*
Cc1ccc(N2C(=O)[C@@H]3[C@H](C2=O)C2c4ccccc4C=CN2[C@@H]3C(=O)c2ccco2)c(C)c1 (some centres undefined)	?	-26%	?	6%[2.33 µM]	-33%
COc1ccc(C(=O)N2CCC3(CCN(Cc4cc(C(F)(F)F)cc(C(F)(F)F)c4)CC3)CC2)cc1	31%	.	.	-5%[12.7 µM]	.
COc1ccc(S(=O)(=O)Nc2cccc3ccc(O)cc23)cc1	.	4%	-13%	.	.
COc1ccccc1CN1CC(C(=O)N(C)Cc2ccc(C)o2)CCC1=O (centres undefined)	45µM*	23%	-8%	35µM*	-19%
Cc1ccc(/C=C/c2nc3ccccc3[nH]2)cc1	.	29%	-7%	4%[59 µM]	7%
O=C1C[C@@H](c2ccc(O)cc2)Oc2cc(O[C@@H]3O[C@H](CO)[C@@H](O)[C@H](O)[C@H]3O)cc(O)c21	-7%	.	.	.	.
CC(=O)Nc1ccc(C(=O)COC(=O)C2CC2)c(F)c1	.	6%	-8%	-39%	3%
Cc1cccc(N2CC(C(=O)Nc3nnc(SCC(=O)N4CCOCC4)s3)CC2=O)c1 (centres undefined)	-23%	22%	-27%	45µM*	-25%
Cc1nn(C)c(C)c1NC(=O)CSc1nc(C2CC2)nc2c1cnn2-c1ccccc1	-7%	76%	-5%[57.1 µM]	3%[59 µM]	8%
COc1ccccc1NC(=O)CN1CCN(c2ccc(F)cc2)CC1	.	3%	?	.	.
O=C(NCC1CCCCC1)c1cc(S(=O)(=O)N2CCOCC2)ccc1F	.	30%	-9%	19%[2.33 µM]	4%
CCOc1cc(-c2ccc3c(c2)OCO3)cc(=O)c2c(C)oc(C)c12	32µM*	.	.	?	?
CC(C)C[C@H](NC(=O)c1[nH]cnc1C(=O)N[C@@H](Cc1ccccc1)C(=O)OC(C)(C)C)C(=O)OC(C)(C)C	30%	49%	-19%	1%[59 µM]	0%
COC(=O)c1ccc(CSc2ccc3nnc(-c4ccc(F)cc4)n3n2)o1	-10%	28%	-19%	-12%	.
COc1cc(/C=C/C(=O)OCC(=O)Nc2ccc(S(=O)(=O)N3CCCC3)cc2)ccc1O	-8%	8%	-23%	5%[59 µM]	-8%
COC(=O)c1ccc(Cl)cc1NC(=O)/C=C/c1ccc(C)o1	25µM*	12%	-5%	?	1%
CC1CCCCC1NC(=O)CSc1ccsc1[N+](=O)[O-] (centres undefined)	8%	16%	-17%	-28%	-27%
O=C(O)c1c[nH]c2ccc(F)cc2c1=O	16%	-2%	79µM*	18µM*	56µM*
SMILES	Sfp PPTase inh	HP1b binding inh	JMJD2A Tudor inh	G9a inh	BAZ2B block
COc1cccc(CNC2CCCc3ccccc32)c1OC (centres undefined)	-7%	?	79µM*	40µM*	?
S=c1[nH]nc(C2CCCCC2)n1/N=C/c1cccs1	-1%	-21%	50µM*	?	-38%
CC(C)c1ccc(NC(=S)NC2CCCCCC2)cc1	10%	33%	-30%	27%[12.7 µM]	-21%
CC1Cc2cc(S(=O)(=O)N3CCN(c4ccccc4F)CC3)ccc2N1C(=O)C1CCC1 (centres undefined)	.	5%	-21%	-10%[59 µM]	-3%
COc1cc(/C=C(\NC(=O)c2ccccc2)C(=O)NC(C(=O)O)c2ccccc2)cc(OC)c1OC (centres undefined)	8%	21%	-14%	40µM*	-20%[57.1 µM]
CCN(CC)c1cccc(OCC(=O)N2c3ccccc3CC2C)c1 (centres undefined)	.	-15%	?	10µM*	?
CCOC(=O)c1sc2cc([N+](=O)[O-])cc(SCC(=O)OC)c2c1N	?	?	45µM*	7.9µM*	40µM*
O=C(c1noc2c1CCCC2)N1CCN(c2ccc(F)cc2)CC1	6%	2%	-21%	0%[2.33 µM]	2%
C=CCN(c1ccccc1OC)S(=O)(=O)c1ccc(Cl)c(C(=O)Nc2ccc(N3CCOCC3)cc2)c1	6%	4%	-31%	25µM*	?
Cc1nn(CC(=O)N2CCN(c3cccc(Cl)c3)CC2)c(=O)c2c1sc1ccccc12	.	11%	-30%	?	-20%
COc1ccc(Nc2cc(C)nc(NCc3ccccc3)n2)cc1	32µM*	-31%	?	50µM*	-36%
COc1ccc(CCn2c(N)c(C(=O)NCc3ccco3)c3nc4ccccc4nc32)cc1OC	45µM*	84%	18%	-12%[59 µM]	11%
CCOc1ccccc1NC(=O)/C=C/c1ccc(S(=O)(=O)N2CCOCC2)cc1	.	9%	-20%	50µM*	-4%
Cc1ccc(-c2n[nH]c(=S)n2/N=C/c2ccc(C)s2)cc1	-2%	30%	?	3%[0.501 µM]	-37%
CCOC(=O)c1ccc(-n2c(CC)nc3ccccc3c2=O)cc1	8%	.	.	10%	-1%
Nc1nnc(SCC(=O)Nc2ccc(N3CCOCC3)c(Cl)c2)s1	9%	12%	-8%	.	2%
CCOC(=O)Nc1cccnc1Sc1ccc(Cl)cc1	.	2%	1%	.	.
CCC(C)(C)n1nnnc1C(c1cc2cc(OC)c(OC)cc2[nH]c1=O)N1CCc2ccccc21 (centres undefined)	-2%	-6%	?	45µM*	-15%
Cc1cc2c(s1)c1cnn(Cc3ccccc3Cl)c(=O)c1n2C	.	.	-16%	.	.
COC(=O)c1scc(C#N)c1N/N=C(\C#N)S(=O)(=O)c1ccc(Cl)cc1	25%	-9%	?	45µM*	-37%
COc1ccc(NC(=S)NNc2ccc(S(=O)(=O)Nc3ccccc3C(=O)O)cc2[N+](=O)[O-])cc1	79µM*	11µM*	?	.	7.1µM*
CN1CCN(c2oc(-c3ccccc3F)nc2S(=O)(=O)c2ccc(Cl)cc2)CC1	-11%	-35%	?	.	35µM*
CCCCc1ncc(/C=C(\Cc2cccs2)C(=O)O)n1Cc1ccc(C(=O)O)cc1	10%	.	.	13%[59 µM]	.
Cc1cccc(-c2noc(-c3ccc(NCc4cccnc4)c([N+](=O)[O-])c3)n2)c1	.	9%	-11%	-8%[59 µM]	-7%
C#CCOc1c(Br)cc(C2C(C(=O)OC)=C(C)NC3=C2C(=O)c2ccccc23)cc1OCC (centres undefined)	.	?	11µM*	10µM*	?
O=C(NCc1ccc(CNC(=O)c2ccco2)cc1)c1ccco1	9%	35%	7%	44%	-9%
O=C(C1CCCN(S(=O)(=O)c2cccc3nonc23)C1)N1CCN(c2cccc(C(F)(F)F)c2)CC1 (centres undefined)	.	-1%	-24%	?	?
